In all, about 96,000 compounds went through this assay and about 20,000 (21%) were called active.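 The calls were made as follows: active = CYP2C19 inhibition above a set limit at 5 µM in the primary screen (cut at about 50% in these data); inactive = the rest.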 The list is a sample of the results.

This assay deals with Cytochrome P450 2C19 (Homo sapiens) (UniProt P33261). In words: blockers of cytochrome P450 2C19 activity – biochemical, luminescence, ADME assay, primary screen (AID 778).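 Also: plate controls were negative control wells for no effect and 2.5 mM tranylcypromine positive control for full effect.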 The settings on record: CYP2C19 Supersomes, luciferin-H EGE luminescence, 30 min; at 5 µM; stronger effect = higher value.
Sequence of Cytochrome P450 2C19 (Homo sapiens) (P33261 whole entry, looked up): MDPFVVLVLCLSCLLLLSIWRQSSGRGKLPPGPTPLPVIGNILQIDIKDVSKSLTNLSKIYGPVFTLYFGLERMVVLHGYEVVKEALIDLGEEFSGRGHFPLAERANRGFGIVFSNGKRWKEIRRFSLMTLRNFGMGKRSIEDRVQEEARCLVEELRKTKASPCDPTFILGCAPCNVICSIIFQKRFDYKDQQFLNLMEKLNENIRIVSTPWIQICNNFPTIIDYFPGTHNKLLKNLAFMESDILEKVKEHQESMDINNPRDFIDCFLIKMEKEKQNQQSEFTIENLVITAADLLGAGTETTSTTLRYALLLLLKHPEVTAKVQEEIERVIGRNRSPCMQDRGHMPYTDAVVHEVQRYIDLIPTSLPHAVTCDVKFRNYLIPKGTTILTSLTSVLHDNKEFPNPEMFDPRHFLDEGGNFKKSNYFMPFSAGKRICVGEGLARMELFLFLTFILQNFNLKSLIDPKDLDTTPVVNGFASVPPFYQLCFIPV
For `O=C(Nc1ccc2nc3n(c(=O)c2c1)CCCCC3)c1ccccc1Cl`, the inhibition (usually the relative decrease from the control value, in per cent) was 13.1% (inactive).
For `COC(=O)c1ccc(NCC(=O)c2ccccc2)cc1`, the inhibition is 64.3% (active).
Turning to `Cn1c2c(c(=O)n(C)c1=O)C(c1ccc(O)cc1)Nc1ccccc1O2` (stereo not drawn), the inhibition is 2% (inactive).
Next, `CCCN1CC=C2C(C#N)=C(N)C(C#N)(C#N)C(c3cc(OC)ccc3OC)C2C1` (stereo not drawn): 16.6% (inactive).
Take `Cc1cc(C)cc(NC(=O)CSCc2cnn(-c3ccccc3)c2-n2cccc2)c1`: the inhibition was 47.5% (inactive).
The result for `CCn1c(=O)cc(O)c2ccccc21` reads -18.1% (inactive).
For `O=C(c1ccccc1)c1cc(-c2ccccn2)c(N2CCOCC2)s1`, the inhibition was 14.1% (inactive).
Consider `Cc1cccc2c(=O)n3c(nc12)CCCCC3`, for which the inhibition was 28.1% (inactive).
For the compound `C/C(=N\O)C1(C)N(O)C(C)(C)C(c2ccc(Br)cc2)=[N+]1[O-]` (stereo not drawn), the inhibition is -15.7% (inactive).
For the compound `N#Cc1c(N)nc2c3c(sc(=N)c2c1N)NC(=O)CC3c1ccccc1Cl` (stereo not drawn), the inhibition is -0.8% (inactive).
Turning to `NC(=O)c1ccccc1NC(=O)c1ccccc1F`, the inhibition was -8.5% (inactive).
With `Cc1ccc(S(=O)(=O)NCCN2CCOCC2)cc1C`, the inhibition was 24.8% (inactive).
On to `Cc1cc(NC(=O)CN2CCC(O)(c3cccc(F)c3)CC2)no1`, for which the inhibition was 34.5% (inactive).
As for `O=C(NCCCCc1ccccc1)C1CC(c2ccc([N+](=O)[O-])cc2)=NO1` (stereo not drawn), the inhibition was 9.5% (inactive).
As to `COC(=O)[C@H](CCSC)NC(=O)Nc1ccc(OC)cc1`, the inhibition is 38% (inactive).
For the compound `COc1ccc(NC(=O)CC2COc3ccccc3O2)c(OC)c1` (stereo not drawn), the inhibition is 85.5% (active).
`CCCCC(=O)N1CC2(C)CN(C(=O)CCCC)CC(C)(C1)C2=O`: the inhibition was -1.6% (inactive).
Next, `CCC(=O)NC(Nc1nc2ccc(C)cc2s1)(C(=O)OC)C(F)(F)F` (stereo not drawn): 85.5% (active); `N=c1ccn(CC(=O)NC(N)=O)c2ccccc12`: -6.6% (inactive); `CC(=O)N1CCN(c2cccc(C)c2C)CC1`: -2.5% (inactive).
The result for `Cn1c(=O)cc(SCC(=O)N2CCN(C(=O)c3ccco3)CC2)c2ccccc21` reads -17% (inactive); that for `CCOC(=O)C1(S(=O)(=O)c2ccc(Cl)cc2)CCN(Cc2ccccc2)CC1`, 42.5% (inactive).
The result for `CC(CCc1ccccc1)NC(=O)c1ccc(Br)o1` (stereo not drawn) reads 57.2% (active).
With `O=[N+]([O-])c1ccc(NCCCN2CCOCC2)c(Cl)c1`, the inhibition is 52% (active).
`CCCCNCc1ccc(SC)cc1`: the inhibition is 69.4% (active).
`CCN(CC)C(=O)CCC(=O)Nc1ccc(C(=O)OC)cc1`: the inhibition is 33.7% (inactive).
The result for `O=C(CSc1nnc(Cc2ccccc2)n1-c1ccccc1)N1CCOCC1` reads 8.2% (inactive); that for `c1ccc2c(c1)C(=NC1CCCCC1)NC2=NC1CCCCC1`, 4.5% (inactive); that for `COC(=O)c1ccc(S(=O)(=O)c2ccc(C(=O)OC)s2)s1`, 24.5% (inactive).
As to `COc1ccccc1Nc1ncc(C(C)=O)c(C)n1`, the inhibition is 1.3% (inactive).
As for `O=C(O)c1ccccc1NC(=S)NC(NC(=O)c1ccccc1[N+](=O)[O-])C(Cl)(Cl)Cl` (stereo not drawn), the inhibition is 2% (inactive).
For `COC(=O)Cc1cc(=O)n(-c2nc3ccccc3s2)[nH]1`, the inhibition is 13.8% (inactive).
For `N#CC1=C(N)Oc2c(sc3ccccc23)C1c1ccco1` (stereo not drawn), the inhibition is 22.6% (inactive).
With `CC1C/C(=N/NC(=O)c2cccs2)CC(C)(C)C1` (stereo not drawn), the inhibition is 41.9% (inactive).
For `CCCc1nc2ccccc2c(C(=O)OCc2nnc(-c3cc(OC)c(OC)c(OC)c3)o2)c1CC`, the inhibition was 69.1% (active).
As for `O=C(COc1ccc(Br)cc1F)NC1CCN(Cc2ccccc2)CC1`, the inhibition is 22.6% (inactive).
With `CCOC(=O)Nc1ccccc1N1C(=O)c2ccccc2C1=O`, the inhibition is 1.6% (inactive).
For the compound `CCOC(=O)c1c(-c2cccc(C)c2)csc1NC(=O)c1c(-c2ccccc2)noc1C`, the inhibition was 37.7% (inactive).
With `Cc1nc2ccccc2c(=O)n1CCCn1ccnc1`, the inhibition is 50.8% (active).
The result for `Cc1csc(NC(=O)C2CCCN2C(=O)OCC(C)C)n1` (stereo not drawn) reads 29.2% (inactive).
With `Cn1ncc2c(Nc3cccc4ccccc34)ncnc21`, the inhibition is 12.9% (inactive).
Next, `O=[N+]([O-])c1ccccc1/C=N/n1c(COc2ccccc2)n[nH]c1=S`: 8.1% (inactive); `COc1cccc(C(=O)Nc2ccc(NC(=O)c3ccco3)cn2)c1`: 38.7% (inactive).
With `O=c1nc(N2CCOCC2)nc2n1CCO2`, the inhibition is 1.1% (inactive).
For the compound `CCOC1CS(=O)(=O)CC1OCC` (stereo not drawn), the inhibition was -10.9% (inactive).
Consider `CC12c3ccccc3C(c3ccccc31)C1C(=O)N(Cc3cccnc3)C(=O)C12` (stereo not drawn), for which the inhibition is 81.2% (active).
Regarding `O=C(O)COc1ccc(-c2nccc(-c3cccs3)n2)cc1`, the inhibition is -9.2% (inactive).
On to `COc1ccc(-n2nnc3c(=O)n(CC(=O)OCc4ccccc4)cnc32)cc1`, for which the inhibition is 3.9% (inactive).
Take `CC1CCCCN1S(=O)(=O)c1ccc(C(=O)Nc2nnc(-c3cccs3)o2)cc1` (stereo not drawn): the inhibition is 10.3% (inactive).
The result for `COc1cccc(C(=O)c2cc3ccc(O)cc3oc2=O)c1` reads 83.3% (active).
Take `CS(=O)(=O)c1ccc2c(c1)SC1=NC(=O)/C(=C/c3ccco3)C(=N)N12`: the inhibition was 8.6% (inactive).
Take `C=C(C)Cn1c(C)cc(C)c(S(=O)(=O)c2ccccc2C)c1=O`: the inhibition was 19.6% (inactive).
The result for `O=C(NCc1ccccn1)c1ccc2nc(-c3ccco3)c(-c3ccco3)nc2c1` reads 43.6% (inactive).
In the case of `CCOC(=O)c1cn(CC(=O)Nc2ccc(C(C)C)cc2)nn1`, the inhibition was 62% (active).
As to `CC(NCCO)C(=O)C12CC3CC(CC(C3)C1)C2` (stereo not drawn), the inhibition is -5.4% (inactive).
Take `Cc1ccc(C)c(N2CCN(S(=O)(=O)c3ccc4c(c3)oc(=O)n4C)CC2)c1`: the inhibition is 4.3% (inactive).
Regarding `CCn1c(=N)n(CC(=O)c2cccc(OC)c2)c2ccccc21`, the inhibition was -12.1% (inactive).
As for `FC(F)(F)c1cccc(NC(=S)Nc2cccc(Cl)c2)c1`, the inhibition is 74.9% (active).
Next, `Cc1ccc(-c2noc(CSc3nnc(-c4ccccc4)n3C)n2)cc1`: 88.2% (active).
The result for `Oc1c(C=Nc2cccc3nsnc23)ccc2ccccc12` reads 45.4% (inactive).
Consider `Cc1cc(C)c(C#N)c(SCc2[nH]nc3c2C(c2ccccc2)C(C#N)=C(N)O3)n1` (stereo not drawn), for which the inhibition was -13.6% (inactive).
Take `CCC(CC)C(=O)N1CC(=O)Nc2ccc(Br)cc2C1c1ccccc1` (stereo not drawn): the inhibition was 47.6% (inactive).
For `Cc1cc(C(C)(C)C)oc1C(=O)N(CC(=O)NC1CCCC1)Cc1ccc(Cl)cc1`, the inhibition was -5.1% (inactive).

The record behind these values is PubChem BioAssay AID778 (Sanford-Burnham Center for Chemical Genomics, 2007).
